According to PubChem BioAssay (EPA / NIEHS):
Where “and” joins values, the source holds several entries; their conditions need not be identical. Equal values may be shown once. A structure can be active in one record and inactive in another. Calls of active or inactive are those of the source. Rule for the calls: active = hit-call score of the fitted dose curve at least 0.9, where 1 is the maximum; inactive = score below 0.9.

Columns and labels:
[1] = read-out: Collagen I, COL1A1 (gene 1277); experiment: BSK_hDFCGF_CollagenI: BioMAP Diversity Plus: hDFCGF Assay for Collagen I Biomarker Activity (AID 2284250); conditions: primary human foreskin fibroblasts
Method in brief: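 Cells were primary human foreskin fibroblasts treated for 24 h. Collagen I levels were then determined by ELISA and compared against DMSO controls.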

[2] = read-out: Interferon-inducible T-cell alpha chemoattractant (ITAC), CXCL11 (gene 6373); experiment: BSK_hDFCGF_ITAC: BioMAP Diversity Plus: hDFCGF Assay for Interferon-inducible T-cell alpha chemoattractant (ITAC) Biomarker Activity (AID 2284251); conditions: primary human foreskin fibroblasts
Method in brief: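 Fibroblasts (human foreskin, primary) are treated with chemical, cultured 24 h, then assayed for I-TAC by ELISA. Overt toxicity is checked in parallel cultures by sulforhodamine B staining of total protein at the same time point.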

[3] = read-out: Plasminogen activator inhibitor-1 (PAI1), SERPINE1 (gene 5054); experiment: BSK_KF3CT_PAI1: BioMAP Diversity Plus: KF3CT Assay for Plasminogen activator inhibitor-1 (PAI1) Biomarker Activity (AID 2284252); conditions: primary human keratinocytes with fibroblasts
Method in brief: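 Signal is PAI-1 detected by ELISA in a human skin-derived keratinocyte/fibroblast co-culture, 24 h after dosing; DMSO served as negative control and baseline.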

[4] = read-out: Monocyte Chemoattractant Protein-1 (MCP1), CCL2 (gene 6347); experiment: BSK_IMphg_MCP1: BioMAP Diversity Plus: IMphg Assay for Monocyte Chemoattractant Protein-1 (MCP1) Biomarker Activity (AID 2284253); conditions: primary human endothelial cells with macrophages
Method in brief: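 Human venular endothelial cells co-cultured with macrophages; MCP-1 measured by ELISA 24 hours post-dose and fitted against DMSO. Cytotoxicity monitored by SRB total-protein staining in parallel cultures.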

[5] = read-out: Interleukin-8 (IL8), CXCL8 (gene 3576); experiment: BSK_KF3CT_IL8: BioMAP Diversity Plus: KF3CT Assay for Interleukin-8 (IL8) Biomarker Activity (AID 2284254); conditions: primary human keratinocytes with fibroblasts
Method in brief: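 ELISA detection of IL-8 from a human skin co-culture, keratinocytes with foreskin fibroblasts, at 24 h following chemical exposure, with gain of signal scored against DMSO controls.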

[6] = read-out: Macrophage Inflammatory Protein-1 Alpha (MIP1a), CCL3 (gene 6348); experiment: BSK_IMphg_MIP1a: BioMAP Diversity Plus: IMphg Assay for Macrophage Inflammatory Protein-1 Alpha (MIP1a) Biomarker Activity (AID 2284255); conditions: primary human endothelial cells with macrophages
Method in brief: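 Co-culture of human venular endothelial cells and macrophages exposed to compounds for 24 h; MIP-1a measured by ELISA relative to DMSO. Cytotoxicity assessed in parallel cultures by sulforhodamine B total-protein staining at 560 nm.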

[7] = read-out: Plasminogen activator inhibitor-1 (PAI1), SERPINE1 (gene 5054); experiment: BSK_MyoF_PAI1: BioMAP Diversity Plus: MyoF Assay for Plasminogen activator inhibitor-1 (PAI1) Biomarker Activity (AID 2284256); conditions: primary human lung fibroblasts
Method in brief: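 Activity reflects increased PAI-1, determined by ELISA and compared with DMSO, in human lung fibroblasts treated for 24 h.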

CD69, CD69 (gene 969) = experiment: BSK_IMphg_CD69: BioMAP Diversity Plus: IMphg Assay for CD69 Biomarker Activity (AID 2284257); conditions: primary human endothelial cells with macrophages
Method in brief: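 Human venular endothelial cells co-cultured with macrophages; CD69 quantified by ELISA 24 h after compound addition. Activity fitted in the positive direction relative to DMSO baseline; cytotoxicity tracked in parallel cultures via SRB total-protein staining.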

[8] = read-out: Eotaxin 3, CCL26 (gene 10344); experiment: BSK_BF4T_Eotaxin3: BioMAP Diversity Plus: BF4T Assay for Eotaxin 3 Biomarker Activity (AID 2284258); conditions: primary human bronchial epithelial cells with fibroblasts
Method in brief: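 Co-culture of human bronchial epithelial cells and dermal fibroblasts, exposed to chemicals for 24 h versus DMSO. Eotaxin-3 quantified by ELISA; cytotoxicity checked in parallel cultures by sulforhodamine B total-protein staining.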

[9] = read-out: Monocyte Chemoattractant Protein-1 (MCP1), CCL2 (gene 6347); experiment: BSK_BF4T_MCP1: BioMAP Diversity Plus: BF4T Assay for Monocyte Chemoattractant Protein-1 (MCP1) Biomarker Activity (AID 2284259); conditions: primary human bronchial epithelial cells with fibroblasts
Method in brief: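 Co-culture of bronchial epithelial cells and dermal fibroblasts dosed with chemical; MCP-1 measured by ELISA 24 h later. Activity fitted in positive direction versus DMSO; cytotoxicity checked by SRB staining in parallel cultures.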

[10] = read-out: Intercellular Adhesion Molecule 1 (ICAM1), ICAM1 (gene 3383); experiment: BSK_BF4T_ICAM1: BioMAP Diversity Plus: BF4T Assay for Intercellular Adhesion Molecule 1 (ICAM1) Biomarker Activity (AID 2284260); conditions: primary human bronchial epithelial cells with fibroblasts
Method in brief: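 Co-culture of human bronchial epithelial cells and dermal fibroblasts exposed 24 h to chemical; cell-surface ICAM-1 quantified by ELISA. Parallel SRB total-protein staining assessed cytotoxicity; activity fitted relative to DMSO.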

[11] = read-out: Interleukin-8 (IL8), CXCL8 (gene 3576); experiment: BSK_MyoF_IL8: BioMAP Diversity Plus: MyoF Assay for Interleukin-8 (IL8) Biomarker Activity (AID 2284261); conditions: primary human lung fibroblasts
Method in brief: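 In this multiplexed primary-cell system, fibroblasts from human lung are treated with chemicals, and IL-8 is detected by ELISA at 24 h, with DMSO serving as the negative reference.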

CD90, THY1 (gene 7070) = experiment: BSK_BF4T_CD90: BioMAP Diversity Plus: BF4T Assay for CD90 Biomarker Activity (AID 2284262); conditions: primary human bronchial epithelial cells with fibroblasts
Method in brief: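 Co-culture of human bronchial epithelial cells and dermal fibroblasts, 24 h compound exposure. Cell-surface CD90 measured by ELISA relative to DMSO; parallel SRB total-protein staining for cytotoxicity.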

[12] = read-out: Interleukin-8 (IL8), CXCL8 (gene 3576); experiment: BSK_BF4T_IL8: BioMAP Diversity Plus: BF4T Assay for Interleukin-8 (IL8) Biomarker Activity (AID 2284263); conditions: primary human bronchial epithelial cells with fibroblasts
Method in brief: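 Human bronchial epithelial cells with dermal fibroblasts co-culture; IL-8 measured by ELISA 24 hours after dosing, fitted vs DMSO. Cytotoxicity tracked in parallel cultures by SRB total-protein staining.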

[13] = read-out: Interleukin-1 alpha (IL1a), IL1A (gene 3552); experiment: BSK_BF4T_IL1a: BioMAP Diversity Plus: BF4T Assay for Interleukin-1 alpha (IL1a) Biomarker Activity (AID 2284264); conditions: primary human bronchial epithelial cells with fibroblasts
Method in brief: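 Human bronchial epithelial cells co-cultured with dermal fibroblasts, dosed and read at 24 h. Secreted/surface IL-1α quantified by ELISA; gain-of-signal fitted relative to DMSO baseline. Parallel SRB total-protein staining tracked cytotoxicity.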

Decorin, DCN (gene 1634) = experiment: BSK_MyoF_Decorin: BioMAP Diversity Plus: MyoF Assay for Decorin Biomarker Activity (AID 2284265); conditions: primary human lung fibroblasts
Method in brief: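 Lung fibroblast cultures, 24 h chemical exposure. Decorin by ELISA, positive fitting direction, DMSO baseline.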

KRT18 (gene 3875) = experiment: BSK_BF4T_Keratin818: BioMAP Diversity Plus: BF4T Assay for Keratin 818 Biomarker Activity (AID 2284266); conditions: primary human bronchial epithelial cells with fibroblasts
Method in brief: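 Co-culture of human bronchial epithelial cells and dermal fibroblasts, chemical exposure 24 h. Keratin 8/18 measured by ELISA; positive-direction fit vs DMSO. SRB total protein run in parallel cultures for cytotoxicity.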

[14] = BSK_MyoF_SRB: Viability Assessment in the BioMAP Diversity Plus: MyoF Assay (AID 2284267); conditions: primary human lung fibroblasts;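 note: total protein by SRB absorbance in parallel cultures as cytotoxicity measure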
Method in brief: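 Cytotoxicity in primary human lung fibroblasts is gauged by SRB total-protein staining 24 h after dosing, with DMSO as the negative control.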

[15] = read-out: Matrix Metallopeptidase 1 (MMP1), MMP1 (gene 4312); experiment: BSK_MyoF_MMP1: BioMAP Diversity Plus: MyoF Assay for Matrix Metallopeptidase 1 (MMP1) Biomarker Activity (AID 2284268); conditions: primary human lung fibroblasts
Method in brief: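 MMP1 measured by ELISA 24 h after dosing primary human lung fibroblasts; cytotoxicity checked in parallel cultures by sulforhodamine B total-protein staining read at 560 nm.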

[16] = read-out: TIMP metallopeptidase inhibitor 1 (TIMP1), TIMP1 (gene 7076); experiment: BSK_MyoF_TIMP1: BioMAP Diversity Plus: MyoF Assay for TIMP metallopeptidase inhibitor 1 (TIMP1) Biomarker Activity (AID 2284269); conditions: primary human lung fibroblasts
Method in brief: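 ELISA quantified TIMP-1 levels after 24 h dosing of primary human lung fibroblasts, with DMSO as baseline. Parallel SRB total protein staining (0.1% SRB after TCA fixation, 560 nm) flagged overt cytotoxicity.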

Measured: AC50

NS(=O)(=O)C(F)(F)C(F)(F)C(F)(F)C(F)(F)C(F)(F)C(F)(F)C(F)(F)C(F)(F)F
inactive: [1] | CD69, CD69 (gene 969) | Decorin, DCN (gene 1634) | [15]
active: [2] 8.34 µM and 8.29 µM | [3] 40.7 µM and 21.7 µM | [4] 45.2 µM and 50.4 µM | [5] 37.2 µM and 22.3 µM | [6] 54.8 µM and 43.3 µM | [7] 46.3 µM and 55.1 µM | CD69, CD69 (gene 969) 10 µM | [8] 20.4 µM and 12.6 µM | [9] 47.9 µM and 42 µM | [10] 47.2 µM and 36 µM | [11] 53 µM and 50.7 µM | CD90, THY1 (gene 7070) 30 µM and 21.8 µM | [12] 49.2 µM and 48.2 µM | [13] 44.9 µM and 24.2 µM | Decorin, DCN (gene 1634) 52.9 µM | KRT18 (gene 3875) 44.7 µM and 31.5 µM | [14] 43.1 µM and 42.8 µM | [16] 35.1 µM and 21.5 µM

COc1ccc(O)c(C(C)(C)C)c1
inactive: [1] | [2] | [3] | [5]

O=C(O)C(F)(F)C(F)(F)C(F)(F)C(F)(F)C(F)(F)F
inactive: all assays above

O=S(=O)(O)C(F)(F)C(F)(F)C(F)(F)C(F)(F)F
inactive: all assays above

Sc1ccccc1
inactive: [7] | [11] | Decorin, DCN (gene 1634) | [14] | [15] | [16]

Oc1c(Cl)c(Cl)c(Cl)c(Cl)c1Cl
active: [7] 7.45 µM | [11] 595 nM | Decorin, DCN (gene 1634) 10.2 µM | [14] 6.05 µM | [15] 11.5 µM | [16] 9.53 µM

O=C(O)C(F)(F)C(F)(F)C(F)(F)C(F)(F)C(F)(F)C(F)(F)C(F)(F)C(F)(F)F
active: [2] 47.9 µM and 47.8 µM | [3] 48.2 µM and 41.7 µM | CD69, CD69 (gene 969) 49.9 µM and 48.7 µM | [8] 17 µM and 15.5 µM | [9] 21.7 µM and 34.2 µM | [10] 22.2 µM and 38.1 µM | [12] 48 µM and 48.7 µM | [13] 48.7 µM and 52.5 µM | KRT18 (gene 3875) 51.6 µM and 55.1 µM
inactive: all other assays above

O=C(O)C(F)(F)C(F)(F)C(F)(F)C(F)(F)C(F)(F)C(F)(F)C(F)(F)C(F)(F)C(F)(F)F
active: [2] 19 µM and 22 µM | [3] 41.7 µM and 33.4 µM | [4] 46.9 µM and 53.7 µM | [5] 44.9 µM | [6] 47 µM and 33.7 µM | [7] 46.7 µM and 54.8 µM | CD69, CD69 (gene 969) 45.3 µM and 42 µM | [8] 9.59 µM and 12.1 µM | [9] 9.32 µM and 8.22 µM | [10] 11.6 µM and 14.5 µM | [11] 54600 nM | CD90, THY1 (gene 7070) 19 µM and 19.4 µM | [13] 14.3 µM and 48 µM | Decorin, DCN (gene 1634) 23.6 µM and 22.3 µM | KRT18 (gene 3875) 15 µM | [14] 50 µM and 38.9 µM | [15] 45 µM | [16] 50.6 µM and 37.4 µM
inactive: [1] | [5] | [11] | [12] | KRT18 (gene 3875) | [15]

O=S(=O)(O)C(F)(F)C(F)(F)C(F)(F)C(F)(F)C(F)(F)C(F)(F)F
inactive: all assays above
